Data reported in PubChem BioAssay (NCATS).
Results filed as inconclusive are left out. Entries that show only a call come without a potency. Active and inactive are the calls of the source. Calls come from the whole dose curve; as a rule, active = well fitted cell-killing curve with a large enough effect; inconclusive = small, poorly fitted or top-dose-only effect; inactive = flat fitted curve, though single readings scatter.

Assay: qHTS of pediatric cancer cell lines to identify multiple opportunities for drug repurposing: Primary screen for control Hh wild type fibroblast cells (AID 1347106); note: nearly all actives have a fitted effect of over 55% in size
Conditions: Hh wild-type fibroblast viability, CellTiter-Glo luminescence, 48 h; series mostly up to 46 µM
Description: Drug repurposing or repositioning has been offered as a strategy for drug development in oncology programs. This approach has special potential for childhood cancers and other rare or orphan diseases, where the expected return on new drug development has been a disincentive to pharmaceuticals.
In this project we exploit the poly-pharmacology of drugs to discover new indications via phenotypic screening of a panel of 19 well-characterized cell lines derived from solid tumors seen in children and adolescents. The goal is to identify approved drugs with previously unrecognized anticancer properties that has the potential to reveal new mechanisms and biological processes involved in carcinogenesis or drug resistance. We employed a titration-based paradigm (quantitative high-throughput screening or qHTS), where all compounds were tested at multiple concentrations for their effect on cell viability. Concentration-response curves (CRCs) were derived directly from the primary screen, and both potency and efficacy values were used to identify compounds with robust bioactivity profiles. We screened the NIH Chemical Genomics Center (NCGC) Pharmaceutical Collection (NPC) and Mechanism Interrogation Plate (MIPE) small molecule collections of approved and investigational compounds against these cell lines; and measured metabolically active cells after 48 hours of compound treatment as a proxy for cell viability.
Assay Submitter: Nathalia J. Martinez, National Center for Advancing Translational Sciences, National Institutes of Health, Rockville, MD, USA; email: natalia.martinez@nih.gov
[1] Shen, M et al. Quantitative high-throughput phenotypic screening of pediatric cancer cell lines identifies multiple opportunities for drug repurposing. Oncotarget 2017 Dec 19;9(4):4758-4772. PMID 29435139.
The cells were obtained from University of North Carolina (UNC), Pediatric Preclinical Testing Program (PPT), and Coriell Institute (CI).
qHTS cell viability assay:
Cells were assayed in growth media at a density of 500-1,000 cells/well. Five microliters of cells were dispensed into 1,536-well, white, solid-bottom, TC-treated plates (Greiner Bio One) using a multidrop dispenser and incubated at 37 degrees C, 5% CO2, under a humidified atmosphere for 5 hours. Twenty-three nanoliters of compounds and controls (neutral control DMSO or positive control bortezomib at final concentration of 2.3 µM) were subsequently transferred by Kalypsys pintool. For primary screens, the MIPE collection was tested at 11-point dilutions (final concentrations range from 0.78 nM to 46 µM) and the NPC collection at 8-point dilutions (final concentrations range from 0.59 nM to 46 µM). Compounds tested in follow-up screens were assayed at 11-point dilutions. Cells were incubated for 48 hours, followed by addition of 3 µL of CellTiter-Glo (Promega). After a 15 min incubation at room temperature, samples were analyzed for luminescence intensity using a ViewLux High-throughput CCD imager equipped with clear filters.
Potency is the fitted concentration of half-maximal effect.

| Compound | Potency |
| --- | --- |
| C=CCc1cccc(C=NNC(=O)CN2CCN(Cc3ccccc3)CC2)c1O | inactive |
| CCOC(=O)[C@H]1O[C@H]1C(=O)N[C@@H](CC(C)C)C(=O)NCCC(C)C | inactive |
| N#Cc1c(N(CC(=O)O)CC(=O)O)sc(C(=O)O)c1CC(=O)O | inactive |
| O=C(c1ccc(C(=O)N2CCC(N3CCCC3)CC2)c(Nc2ccccc2)c1)N1CCC(N2CCCC2)CC1 | inactive |
| CC1CCN(c2cc(N3CCN(C)CC3)ccc2NC(=O)c2cc(C#N)c[nH]2)CC1 | inactive |
| CC(C)c1onc(-c2c(Cl)cccc2Cl)c1COc1ccc(C=Cc2cccc(C(=O)O)c2)c(Cl)c1 | inactive |
| COc1ccc2cc1Oc1ccc(cc1)C[C@H]1c3cc(c(OC)cc3CCN1C)Oc1c(OC)c(OC)cc3c1[C@H](C2)N(C)CC3 | inactive |
| Fc1ccc(C(c2ccc(F)cc2)N2CCN(CC=Cc3ccccc3)CC2)cc1 | inactive |
| CN(C)CC[C@H](CSc1ccccc1)Nc1ccc(S(=O)(=O)NC(=O)c2ccc(N3CCN(Cc4ccccc4-c4ccc(Cl)cc4)CC3)cc2)cc1[N+](=O)[O-] | inactive |
| Cc1cccc(Nc2nc(N[C@@H]3CCCC[C@H]3N)ncc2C(N)=O)c1 | inactive |
| CC(C)CN(C[C@@H](O)[C@H](Cc1ccccc1)NC(=O)O[C@H]1CO[C@H]2OCC[C@H]21)S(=O)(=O)c1ccc(N)cc1 | inactive |
| COc1ccc(-c2cc3nccn3c(Nc3ncccc3C(N)=O)n2)cc1OC | inactive |
| COc1ccnc(CS(=O)c2nc3ccc(OC(F)F)cc3[nH]2)c1OC (stereo not given) | inactive |
| CN[C@@H]1CN(c2ccc3c(=O)c(C(=O)O)cn(-c4nccs4)c3n2)C[C@@H]1OC | inactive |
| C[C@@H]1[C@H](C)CC[C@]2(C(=O)O)CC[C@]3(C)C(=CC[C@@H]4[C@@]5(C)CC[C@H](O)C(C)(C)[C@H]5CC[C@]43C)[C@@H]12 | inactive |
| CN(CC=CC#CC(C)(C)C)Cc1cccc2ccccc12 | inactive |
| CCCCCCCCCCCCCCCC(=O)O[C@H]1[C@@H](O)[C@@H](O)[C@@H]([C@H](NC(=O)[C@@H]2C[C@@H](CCC)CN2C)[C@H](C)Cl)O[C@@H]1SC | inactive |
| CCN(CC)CCCCNc1nc2cc(Cl)c(Cl)cc2nc1-c1ccc(-c2cccs2)s1 | inactive |
| CN(C)CCN(C)C(=O)c1ccc(NC(=O)Nc2ccc(-c3nc(N4CCOCC4)c4ccn(CC(F)(F)F)c4n3)cc2)cc1 | 52.6 nM (active) |
| N#CC1(c2cccc(C(=O)Nc3cc(Oc4ccc5nc(NC(=O)C6CC6)sc5n4)ccc3F)c2Cl)CC1 | inactive |

| Compound | Potency |
| --- | --- |
| O=C(O)CCC=CCC[C@@H]1[C@H](N2CCCCC2)[C@@H](O)C[C@@H]1OCc1ccc(-c2ccccc2)cc1 | inactive |
| C=C1[C@H](n2cnc3c(=O)[nH]c(N)nc32)C[C@H](O)[C@H]1CO | inactive |
| Cc1ccc(NC(=O)Nc2cc(C(F)(F)F)ccc2F)cc1Nc1ccc2c(c1)NC(=O)C2=Cc1ccc[nH]1 | inactive |
| CN1[C@H]2CC[C@H]1CC(OC(=O)c1c[nH]c3ccccc13)C2 (stereo not given in full) | inactive |
| CC(C)C[C@@H](C(=O)N[C@H](C(=O)OC1CCCC1)c1ccccc1)[C@H](O)C(=O)NO | inactive |
| CN[C@@H]1[C@@H](O)[C@@H](O[C@@H]2[C@@H](O)[C@H](O[C@H]3O[C@H](CN)[C@@H](O)[C@H](O)[C@@H]3O)[C@@H](N)C[C@@H]2NC(=O)[C@@H](O)CN)OC[C@]1(C)O | inactive |
| CCc1cc(-c2n[nH]c(C)c2-c2ccc3c(c2)OCCO3)c(O)cc1O | inactive |
| CC(C)C[C@H](NC(=O)c1cc2ccccc2s1)C(=O)N1CCN(C(=O)[C@H](CO)NS(=O)(=O)c2ccc(Cl)cc2Cl)CC1 | inactive |
| COc1ccc2nc3cc(Cl)ccc3c(Nc3cc(CN4CCCC4)c(O)c(CN4CCCC4)c3)c2n1 | inactive |
| COC(=O)Nc1ccc(-c2nc(N3CCOCC3)c3cnn(C4CCN(C(=O)OC)CC4)c3n2)cc1 | 20.9 nM (active) |
| Cc1ccccc1-n1c(Cn2nc(-c3cccc(O)c3)c3c(N)ncnc32)nc2cccc(C)c2c1=O | inactive |
| COc1nc(C)cnc1NS(=O)(=O)c1cccnc1-c1ccc(-c2nnco2)cc1 | inactive |
| CCC[C@H](Nc1nc(-c2ccc(NC(=O)NCC)c(OC)c2)ncc1C)c1cccnc1 | inactive |
| Clc1ccc(COC(Cn2ccnc2)c2ccc(Cl)cc2Cl)c(Cl)c1 (stereo not given) | inactive |
| O=C(O)CCNc1cc(N2CCc3ccccc3CC2)nc(-c2ccccn2)n1 | inactive |
| COc1ccc(Cn2ccc3ccc(C(=O)NO)cc32)cc1 | inactive |
| C[C@H]1[C@H](O)O[C@@H]2O[C@@]3(C)CC[C@@H]4[C@H](C)CC[C@@H]1[C@@]24OO3 | inactive |
| NS(=O)(=O)c1ccc(Nc2nc(OCC3CCCCC3)c3[nH]cnc3n2)cc1 | inactive |
| COc1cccc(OC)c1-c1cc(C(=O)NC2(C(=O)O)C3CC4CC(C3)CC2C4)nn1-c1ccnc2cc(Cl)ccc12 (stereo not given) | inactive |
| O=C(Nc1ccccc1)Nc1ccc(-c2ccc(C(=O)[C@H]3CCC[C@H]3C(=O)O)cc2)cc1 | inactive |
